The source made the active and inactive calls. The calls were made as follows: active = hit-call score of the fitted dose curve at least 0.9, where 1 is the maximum; inactive = score below 0.9.
Experiments:
Conditions in all cases: mRNA level, 48 h; actives raise or lower the signal
[1] = read-out: Tumor necrosis factor receptor superfamily member 6 (Homo sapiens) (UniProt P25445); test: LTEA_HepaRG_FAS: Life Technologies and Expression Analysis (LTEA) Assay for Fas cell surface death receptor (FAS) using HepaRG (AID 2283447)
In short: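 Differentiated HepaRG cells in serum-free induction medium were exposed 48 h to 8 half-log concentrations up to 100 uM in 0.5% DMSO, in duplicate. FAS mRNA was measured by qRT-PCR normalised to ACTB, GAPDH and POLR2A; bidirectional fit versus DMSO.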

[2] = read-out: Fatty acid synthase (Homo sapiens) (UniProt P49327); test: LTEA_HepaRG_FASN: Life Technologies and Expression Analysis (LTEA) Assay for Fatty Acid Synthase (FASN) using HepaRG (AID 2283448)
In short: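 HepaRG, 48 h exposure, 8-pt half-log series top 100 uM, 0.5% DMSO vehicle, duplicates. Readout: FASN transcript by Fluidigm qRT-PCR; housekeeping-normalized; bidirectional curve fit vs DMSO baseline.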

[3] = read-out: Cyclin D2 (CCND2), CCND2 (gene 894); test: LTEA_HepaRG_CCND2: Life Technologies and Expression Analysis (LTEA) Assay for Cyclin D2 (CCND2) using HepaRG (AID 2283449);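 also: CCND2 transcript measured by TaqMan qRT-PCR and normalised to three housekeeping genes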
In short: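 HepaRG, 48 h dosing, 8-pt half-log curve from 100 uM, 0.5% DMSO; duplicate wells. Readout: CCND2 transcript by microfluidic qRT-PCR, housekeeping-normalised; bidirectional fit vs DMSO baseline.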

[4] = read-out: Cyclin Dependent Kinase Inhibitor 1A (CDKN1A), CDKN1A (gene 1026); test: LTEA_HepaRG_CDKN1A: Life Technologies and Expression Analysis (LTEA) Assay for Cyclin Dependent Kinase Inhibitor 1A (CDKN1A) using HepaRG (AID 2283450)
In short: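 Differentiated HepaRG cells in serum-free induction medium, exposed 48 h in duplicate to eight half-log concentrations up to 100 uM in 0.5% DMSO. mRNA measured by TaqMan qRT-PCR, normalized to ACTB, GAPDH, POLR2A; bidirectional fit versus DMSO.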

[5] = read-out: catalase (CAT), CAT (gene 847); test: LTEA_HepaRG_CAT: Life Technologies and Expression Analysis (LTEA) Assay for catalase (CAT) using HepaRG (AID 2283452)
In short: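 HepaRG cells in serum-free induction medium, 0.5% DMSO vehicle, exposed 48 h in duplicate over 8 half-log concentrations from 100 uM. CAT mRNA measured by qRT-PCR, normalized to ACTB, GAPDH, POLR2A; bidirectional fit versus DMSO.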

[6] = read-out: CFLAR gene, CFLAR (gene 8837); test: LTEA_HepaRG_CFLAR: Life Technologies and Expression Analysis (LTEA) Assay for CFLAR gene using HepaRG (AID 2283455)
In short: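 qRT-PCR read-out (Fluidigm/TaqMan) of CFLAR mRNA, normalized to three housekeeping genes, in differentiated human HepaRG cells after 48 h chemical exposure; 8-point half-log series from 100 uM in 0.5% DMSO; bidirectional curve fitting versus DMSO.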

[7] = read-out: Forkhead box O1 (FOXO1), FOXO1 (gene 2308); test: LTEA_HepaRG_FOXO1: Life Technologies and Expression Analysis (LTEA) Assay for Forkhead box O1 (FOXO1) using HepaRG (AID 2283456)
In short: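 HepaRG, 48 h exposure, 8-pt half-log series from 100 uM in 0.5% DMSO, duplicates; Fluidigm qRT-PCR mRNA, housekeeping-normalised; bidirectional fit vs DMSO baseline.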

[8] = read-out: growth arrest and DNA damage 45 (GADD45A), GADD45A (gene 1647); test: LTEA_HepaRG_GADD45A: Life Technologies and Expression Analysis (LTEA) Assay for growth arrest and DNA damage 45 (GADD45A) using HepaRG (AID 2283458)
In short: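 HepaRG, 48 h exposure, 8 conc. (top 100 uM, half-log steps), 0.5% DMSO vehicle, duplicates. Read-out: qRT-PCR mRNA level, housekeeping-normalized (ACTB/GAPDH/POLR2A). Curves fit bidirectionally vs DMSO baseline.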

[9] = read-out: Forkhead box O3 (FOXO3), FOXO3 (gene 2309); test: LTEA_HepaRG_FOXO3: Life Technologies and Expression Analysis (LTEA) Assay for Forkhead box O3 (FOXO3) using HepaRG (AID 2283459)
In short: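 qRT-PCR readout of FOXO3 transcript, normalized to three housekeeping genes (ACTB, GAPDH, POLR2A); gain or loss fitted against 0.5% DMSO vehicle. HepaRG cells, 48 h chemical exposure, 8-point half-log series, top 100 uM.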

[10] = read-out: ABC Transporter (ABCB1), ABCB1 (gene 5243); test: LTEA_HepaRG_ABCB1: Life Technologies and Expression Analysis (LTEA) Assay for ABC Transporter (ABCB1) using HepaRG (AID 2283460)
In short: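 HepaRG, 48 h exposure, 8-pt half-log series from 100 uM, 0.5% DMSO vehicle, duplicates. Readout: ABCB1 transcript by Fluidigm TaqMan qRT-PCR, housekeeping-normalized; bidirectional curve fit vs DMSO baseline.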

[11] = read-out: ABC Transporter (ABCC3), ABCC3 (gene 8714); test: LTEA_HepaRG_ABCC3: Life Technologies and Expression Analysis (LTEA) Assay for ABC Transporter (ABCC3) using HepaRG (AID 2283462)
In short: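 Differentiated human HepaRG cells exposed 48 h in serum-free induction medium, 0.5% DMSO vehicle, 8-point half-log series to 100 uM in duplicate. ABCC3 mRNA by qRT-PCR, normalised to ACTB, GAPDH, POLR2A; bidirectional fit vs DMSO.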

[12] = read-out: ABC Transporter (ABCB11), ABCB11 (gene 8647); test: LTEA_HepaRG_ABCB11: Life Technologies and Expression Analysis (LTEA) Assay for ABC Transporter (ABCB11) using HepaRG (AID 2283463)
In short: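 HepaRG, 48 h exposure, 8-pt half-log CRC top 100 uM, 0.5% DMSO vehicle, duplicates. Readout: TaqMan qRT-PCR of ABCB11 mRNA, housekeeping-normalized (ACTB/GAPDH/POLR2A). Bidirectional fit vs DMSO baseline.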

[13] = read-out: ABC Transporter (ABCC2), ABCC2 (gene 1244); test: LTEA_HepaRG_ABCC2: Life Technologies and Expression Analysis (LTEA) Assay for ABC Transporter (ABCC2) using HepaRG (AID 2283464)
In short: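 Differentiated HepaRG cells in serum-free induction medium exposed 48 h to eight half-log concentrations up to 100 uM, 0.5% DMSO, in duplicate. ABCC2 mRNA measured by qRT-PCR (TaqMan, Fluidigm), normalized to ACTB, GAPDH and POLR2A. Fitted in both directions against DMSO.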

[14] = read-out: Broad substrate specificity ATP-binding cassette transporter ABCG2 (Homo sapiens) (UniProt Q9UNQ0); test: LTEA_HepaRG_ABCG2: Life Technologies and Expression Analysis (LTEA) Assay for ABC Transporter (ABCG2) using HepaRG (AID 2283465)
In short: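 HepaRG, 48 h exposure, 8-pt half-log series from 100 uM, 0.5% DMSO vehicle, duplicates. Readout: ABCG2 transcript by qRT-PCR (Fluidigm array), housekeeping-normalized; bidirectional curve fit relative to DMSO baseline.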

[15] = read-out: Cytochrome P450 (CYP1A1), CYP1A1 (gene 1543); test: LTEA_HepaRG_CYP1A1: Life Technologies and Expression Analysis (LTEA) Assay for Cytochrome P450 (CYP1A1) using HepaRG (AID 2283454)
In short: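 Differentiated human HepaRG cells, after 48 h plating, exposed in duplicate for 48 h in serum-free induction medium to 8 half-log concentrations up to 100 uM in 0.5% DMSO. CYP1A1 mRNA by qRT-PCR, normalized to ACTB/GAPDH/POLR2A; bidirectional fit versus DMSO.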

[16] = read-out: growth arrest and DNA damage 45 (GADD45B), GADD45B (gene 4616); test: LTEA_HepaRG_GADD45B: Life Technologies and Expression Analysis (LTEA) Assay for growth arrest and DNA damage 45 (GADD45B) using HepaRG (AID 2283461)
In short: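 Differentiated human HepaRG cells in serum-free induction medium exposed 48 h in duplicate to eight concentrations, top 100 uM, half-log steps, 0.5% DMSO. GADD45B mRNA by TaqMan qRT-PCR, normalized to ACTB, GAPDH, POLR2A; bidirectional fit versus DMSO.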

[17] = read-out: flavin-containing dimethylaniline monooxygenases 3 (FMO3), FMO3 (gene 2328); test: LTEA_HepaRG_FMO3: Life Technologies and Expression Analysis (LTEA) Assay for flavin-containing dimethylaniline monooxygenases 3 (FMO3) using HepaRG (AID 2283453)
In short: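 Eight-point concentration-response in serum-free HepaRG cultures (top 100 uM, 0.5% DMSO, 48 h). Read-out: FMO3 mRNA level normalized to three endogenous control genes, fitted bidirectionally versus vehicle.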

[18] = read-out: Cyclin D1 (CCND1), CCND1 (gene 595); test: LTEA_HepaRG_CCND1: Life Technologies and Expression Analysis (LTEA) Assay for Cyclin D1 (CCND1) using HepaRG (AID 2283451);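 as to AC50: TaqMan qRT-PCR transcript level normalised to ACTB GAPDH and POLR2A housekeeping genes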
In short: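 Differentiated HepaRG cells exposed 48 h in serum-free induction medium to eight half-log concentrations from 100 uM top, 0.5% DMSO, duplicates. CCND1 mRNA measured by Fluidigm TaqMan qRT-PCR, normalised to ACTB, GAPDH, POLR2A; bidirectional fit.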

Measured: AC50

Chain of Fatty acid synthase (Homo sapiens) (P49327 whole entry, looked up): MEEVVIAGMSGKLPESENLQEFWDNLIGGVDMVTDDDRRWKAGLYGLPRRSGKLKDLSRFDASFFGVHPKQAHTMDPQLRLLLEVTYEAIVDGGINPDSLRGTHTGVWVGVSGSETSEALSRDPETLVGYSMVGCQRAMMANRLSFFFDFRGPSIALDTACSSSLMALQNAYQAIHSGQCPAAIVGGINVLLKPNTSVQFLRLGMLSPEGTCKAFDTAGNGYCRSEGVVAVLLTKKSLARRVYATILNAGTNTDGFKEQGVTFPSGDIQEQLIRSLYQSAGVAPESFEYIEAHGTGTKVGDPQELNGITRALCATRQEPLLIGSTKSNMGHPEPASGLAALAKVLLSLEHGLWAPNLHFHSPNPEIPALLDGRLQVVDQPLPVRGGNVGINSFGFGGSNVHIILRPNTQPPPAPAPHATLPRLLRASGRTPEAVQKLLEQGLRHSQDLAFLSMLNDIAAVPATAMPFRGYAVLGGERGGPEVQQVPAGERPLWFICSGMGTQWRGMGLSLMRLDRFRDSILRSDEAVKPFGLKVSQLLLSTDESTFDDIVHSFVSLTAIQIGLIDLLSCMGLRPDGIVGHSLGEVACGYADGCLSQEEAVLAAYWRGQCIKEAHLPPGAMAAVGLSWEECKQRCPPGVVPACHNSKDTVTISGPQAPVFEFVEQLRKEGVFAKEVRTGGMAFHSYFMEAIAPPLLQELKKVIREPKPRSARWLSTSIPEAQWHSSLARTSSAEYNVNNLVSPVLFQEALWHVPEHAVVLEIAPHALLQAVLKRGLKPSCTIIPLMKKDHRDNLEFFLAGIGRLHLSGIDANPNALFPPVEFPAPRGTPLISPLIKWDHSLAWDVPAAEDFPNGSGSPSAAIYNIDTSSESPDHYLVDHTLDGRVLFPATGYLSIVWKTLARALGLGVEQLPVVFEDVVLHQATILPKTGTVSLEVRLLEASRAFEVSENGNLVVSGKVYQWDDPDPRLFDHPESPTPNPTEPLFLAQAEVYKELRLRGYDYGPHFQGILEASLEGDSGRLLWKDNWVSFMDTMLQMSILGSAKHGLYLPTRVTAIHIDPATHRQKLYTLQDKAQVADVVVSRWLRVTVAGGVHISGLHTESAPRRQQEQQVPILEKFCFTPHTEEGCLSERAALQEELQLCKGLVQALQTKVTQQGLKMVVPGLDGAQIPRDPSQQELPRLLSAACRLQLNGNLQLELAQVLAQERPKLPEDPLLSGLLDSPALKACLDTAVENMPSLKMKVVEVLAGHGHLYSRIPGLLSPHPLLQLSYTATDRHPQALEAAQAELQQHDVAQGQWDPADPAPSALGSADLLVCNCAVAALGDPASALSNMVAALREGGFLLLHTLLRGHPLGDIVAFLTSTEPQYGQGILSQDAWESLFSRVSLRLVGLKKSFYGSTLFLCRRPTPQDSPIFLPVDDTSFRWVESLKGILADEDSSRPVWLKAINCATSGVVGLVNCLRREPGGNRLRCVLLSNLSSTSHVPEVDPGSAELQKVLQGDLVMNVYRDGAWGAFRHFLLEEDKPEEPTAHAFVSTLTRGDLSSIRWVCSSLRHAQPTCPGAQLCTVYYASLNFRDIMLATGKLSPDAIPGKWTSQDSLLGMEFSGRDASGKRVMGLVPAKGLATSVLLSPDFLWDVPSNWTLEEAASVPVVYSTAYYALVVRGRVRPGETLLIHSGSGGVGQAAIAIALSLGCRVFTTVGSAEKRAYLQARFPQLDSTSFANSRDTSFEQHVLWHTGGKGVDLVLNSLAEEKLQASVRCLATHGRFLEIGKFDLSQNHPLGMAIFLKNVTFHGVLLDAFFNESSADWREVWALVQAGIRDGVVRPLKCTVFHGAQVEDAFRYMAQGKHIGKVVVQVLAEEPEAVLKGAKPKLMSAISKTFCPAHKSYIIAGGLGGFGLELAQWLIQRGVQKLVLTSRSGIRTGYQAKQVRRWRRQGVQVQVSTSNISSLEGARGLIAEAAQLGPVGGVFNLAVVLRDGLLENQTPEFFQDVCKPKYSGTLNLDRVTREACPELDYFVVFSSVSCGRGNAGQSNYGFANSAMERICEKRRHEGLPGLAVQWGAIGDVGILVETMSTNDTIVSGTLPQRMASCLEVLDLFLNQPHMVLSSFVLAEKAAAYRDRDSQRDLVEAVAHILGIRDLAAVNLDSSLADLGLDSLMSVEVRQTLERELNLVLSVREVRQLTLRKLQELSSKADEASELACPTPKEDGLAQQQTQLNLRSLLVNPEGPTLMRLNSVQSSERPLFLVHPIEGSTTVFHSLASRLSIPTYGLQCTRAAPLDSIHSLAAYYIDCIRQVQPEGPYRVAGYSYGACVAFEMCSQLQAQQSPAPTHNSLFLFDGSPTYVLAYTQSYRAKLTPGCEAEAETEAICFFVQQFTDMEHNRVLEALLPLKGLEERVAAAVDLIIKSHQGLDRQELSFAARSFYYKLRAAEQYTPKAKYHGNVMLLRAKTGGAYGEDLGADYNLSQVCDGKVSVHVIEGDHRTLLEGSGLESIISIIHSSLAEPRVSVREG
Chain of Broad substrate specificity ATP-binding cassette transporter ABCG2 (Homo sapiens) (Q9UNQ0 whole entry, looked up): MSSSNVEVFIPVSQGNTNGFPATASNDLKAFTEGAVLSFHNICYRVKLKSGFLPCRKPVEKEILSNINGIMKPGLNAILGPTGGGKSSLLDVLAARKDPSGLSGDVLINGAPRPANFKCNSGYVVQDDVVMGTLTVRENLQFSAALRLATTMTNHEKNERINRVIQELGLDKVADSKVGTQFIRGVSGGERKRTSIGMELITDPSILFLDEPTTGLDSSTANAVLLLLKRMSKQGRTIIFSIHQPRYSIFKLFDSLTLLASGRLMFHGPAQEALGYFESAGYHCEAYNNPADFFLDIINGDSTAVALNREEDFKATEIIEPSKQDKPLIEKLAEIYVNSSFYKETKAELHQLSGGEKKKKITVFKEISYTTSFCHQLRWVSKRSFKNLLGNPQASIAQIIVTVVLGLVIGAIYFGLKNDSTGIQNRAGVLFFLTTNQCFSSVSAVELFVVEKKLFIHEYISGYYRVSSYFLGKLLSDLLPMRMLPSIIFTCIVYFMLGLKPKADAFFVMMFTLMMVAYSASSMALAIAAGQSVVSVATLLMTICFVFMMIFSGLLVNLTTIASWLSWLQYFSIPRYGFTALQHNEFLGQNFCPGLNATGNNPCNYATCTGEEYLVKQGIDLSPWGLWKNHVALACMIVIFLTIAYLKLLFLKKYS

CC1=CC(=O)/C(=C(/C)O)C(=O)O1
not listed: [15] | [16] | [17] | [18]
inactive: all other assays above

CC/C(=C(/CC)c1ccc(O)cc1)c1ccc(O)cc1
inactive: [4] | [15] | [8] | [11] | [12]
active: [1] 50 µM | [2] 50 µM | [5] 91.7 µM | [6] 50 µM | [7] 74.8 µM | [9] 76.9 µM | [10] 82.2 µM | [16] 68.8 µM | [13] 78 µM | [14] 50 µM

CCOC(=O)O[C@H](C)OC(=O)c1ccc2c(c1)cc(C(=O)NC1CCN(C(C)C)CC1)n2Cc1cc(-c2ccc(Cl)s2)on1
not listed: [15] | [16] | [17] | [18]
inactive: all other assays above

O=c1[nH]sc2ccccc12
active: [15] 64.5 µM
not listed: [3] | [16] | [17] | [18]
inactive: all other assays above

COCC(C)OCC(C)OCC(C)O (stereo not given)
not listed: [18]
inactive: all other assays above

O=C(O)c1ccccc1C(=O)OCc1ccccc1
not listed: [15] | [17] | [18]
inactive: all other assays above

Cc1cn([C@H]2C[C@H](N=[N+]=[N-])[C@@H](CO)O2)c(=O)[nH]c1=O
not listed: [3] | [16] | [17] | [18]
inactive: all other assays above

OCCO
active: [9] 12.7 µM
not listed: [1] | [15] | [16]
inactive: all other assays above

COc1ccc2cc(S(=O)(=O)N[C@H](CC(=O)N[C@H](Cc3ccc(CN4[C@H](C)CCC[C@@H]4C)cc3)C(=O)N(C)C(C)C)c3ccc4c(c3)OCO4)ccc2c1
active: [1] 15.1 µM | [5] 17.7 µM | [17] 17.3 µM | [15] 24.4 µM | [6] 15.1 µM | [7] 25.2 µM | [8] 25.9 µM | [10] 23.1 µM | [16] 47.8 µM | [11] 11.2 µM | [12] 24.2 µM | [13] 16.2 µM
inactive: [2] | [4] | [9] | [14]

Cc1ccc(C(C)C)cc1
not listed: [3] | [15] | [16]
inactive: all other assays above

CCN(Cc1cccnc1)C(=O)c1cccc(Cl)c1[C@]1(C)C(=O)N(Cc2ccc(OC)cc2OC)c2ccc(Cl)cc21
active: [1] 21.3 µM | [2] 5.5 µM | [4] 11.6 µM | [5] 18.4 µM | [17] 16.6 µM | [8] 18.1 µM | [9] 8.39 µM | [12] 23.6 µM | [14] 6.56 µM
inactive: [6] | [7] | [10] | [16] | [11] | [13]

COc1cc(C(=O)NC2CCN(C)CC2)ccc1Nc1ncc2c(n1)N(C1CCCC1)CC(F)(F)C(=O)N2C
active: [1] 9.78 µM | [2] 46.5 µM | [18] 46.5 µM | [5] 15.3 µM | [6] 14.4 µM | [7] 11.5 µM | [8] 4.65 µM | [10] 6.41 µM | [11] 46.5 µM | [12] 4.65 µM | [13] 21.5 µM | [14] 4.65 µM
inactive: [3] | [4] | [9]

c1ccc2n[nH]nc2c1
not listed: [15] | [16] | [17]
inactive: all other assays above

Cc1cc(F)ccc1-c1cc(N2CC[C@@H](O)[C@H]2CO)ncc1N(C)C(=O)C(C)(C)c1cc(C(F)(F)F)cc(C(F)(F)F)c1
inactive: [2] | [3] | [7] | [8] | [9] | [11]
active: [1] 71.7 µM | [4] 12.3 µM | [5] 11.7 µM | [15] 70.6 µM | [6] 75.7 µM | [10] 10.3 µM | [12] 21.8 µM | [13] 70.7 µM | [14] 16.7 µM

CC(O)CC(C)(C)O (stereo not given)
not listed: [3] | [15]
inactive: all other assays above
